Compound activity from PubChem.
hgDAF12 agonist = agonists of H. glycines DAF-12 nuclear receptor. HEK293 GAL4-hgDAF12 UAS-luciferase reporter, agonist luminescence; normalized to butyrate control. activation, % at 6.8 µM. hit rate 1.8% among 370,000. AID 687014;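 active = activation above a cutoff set at the mean of all screened compounds plus 3 SD, cut at about 10% in these data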;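 note: 0% = DMSO wells and 100% = sodium butyrate wells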
hcDAF-12 act = H. contortus DAF-12 activation, primary screen | HEK293 hcDAF-12 lit1-tk-luc reporter, luminescence; 0% DMSO, 100% Δ7-dafachronic acid | activation, % at 6.8 µM | hit rate 1.4% among 370,000 | AID 652067;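 active = activation above the mean of all tested compounds plus 3 SD, cut at about 5.5% in these data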;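 note: 100% = response to 3 µM Δ7-dafachronic acid high control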
ssDAF12 agonist = activates DAF-12 receptor from parasite S. stercoralis. HEK293 ssDAF-12/GRIP1 lit1-tk-luc reporter, luminescence; % of 3 µM dafachronic acid response. activation, % at 6.8 µM. hit rate 1% among 370,000. AID 652126;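 active = activation above the mean over all tested compounds plus 3 SD, cut at about 0.9% in these data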;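 note: 0% = DMSO-only wells and 100% = 3 µM delta7-dafachronic acid wells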
NF-kB neuron act = compounds increasing NF-kB expression in human neuronal cells; NF-kB reporter expression; hits give high values; fold change at 12.5 µM; hit rate 1.6% among 190,000; AID 1239; in the data active = fold change above about 3.3
APP 5'UTR act = APP 5'UTR luciferase reporter activation. hit rate 1% among 190,000. activation, % at 2 µM. SH-SY5Y APP 5'UTR luciferase reporter, luminescence; zero percent = DMSO vehicle wells;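 active = activation above a set limit, based on mean plus 3 SD of controls, cut at about 140% in these data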
LXR ag = counter-screen for hcDAF-12 agonists: agonists of human LXR-beta. HEK293 Gal4-LXR tk-luc reporter, luminescence, 24 h; normalized: DMSO 0%, positive control 100%. shares compounds with hcDAF-12 act. 3,400 tested, under 10 active. activation, % at 6.8 µM;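 active = mean percent activation of the reporter above a cutoff set as the average over tested compounds plus their standard deviation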
Target sequence (P55055 whole entry, looked up, the tested form may be a part): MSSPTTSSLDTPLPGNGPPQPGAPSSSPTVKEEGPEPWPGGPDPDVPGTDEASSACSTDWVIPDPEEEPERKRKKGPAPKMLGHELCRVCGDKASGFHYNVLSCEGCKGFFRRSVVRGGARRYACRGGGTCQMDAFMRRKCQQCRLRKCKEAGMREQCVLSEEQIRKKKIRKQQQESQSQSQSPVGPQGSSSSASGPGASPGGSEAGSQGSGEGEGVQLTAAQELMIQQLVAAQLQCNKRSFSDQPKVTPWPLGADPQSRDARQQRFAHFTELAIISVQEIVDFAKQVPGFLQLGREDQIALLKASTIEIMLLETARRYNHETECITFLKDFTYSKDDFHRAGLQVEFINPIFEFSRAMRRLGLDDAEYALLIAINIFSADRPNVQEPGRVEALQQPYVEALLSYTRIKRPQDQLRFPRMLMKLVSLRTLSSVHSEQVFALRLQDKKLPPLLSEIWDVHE
hcDAF12 conf = hcDAF-12 agonism, confirmation assay; hit rate 61% among 3,400; activation, % at 6.8 µM; HEK293 hcDAF-12 lit1-tk-luc reporter, luminescence; % of Δ7-dafachronic acid response; shares compounds with hcDAF-12 act; AID 743032;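 active = mean activation across triplicate tests above the threshold derived from the earlier primary screen, cut at about 5.5% in these data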;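 note: 0% = DMSO only wells and 100% = 3 µM Δ7-dafachronic acid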
The depositor's hits bear a star; x = no result shown. Only some compounds are listed: those with a hit (about 3.4% of all), similar ones and a draw of the others.

SMILES | hgDAF12 agonist | hcDAF-12 act | ssDAF12 agonist | NF-kB neuron act | APP 5'UTR act | LXR ag | hcDAF12 conf
Cn1c(SCC(=O)Nc2ccccc2)nc2c([nH]c3ccccc32)c1=O | 1 | 1 | -1 | 1.1 | 15 | x | x
CCn1c(COc2ccccc2C)nnc1SCC(=O)NC1CCCC1 | -3 | -1 | -2 | 1.1 | 2 | x | x
CC(C)(C)NC(=O)CSc1nc(-c2ccc(F)cc2)cs1 | 12* | 7.2* | -1 | 4.7* | 77 | 1 | 5
COc1ccc2c(c1OC)C(=O)N1C(C(=O)O)Cc3c([nH]c4ccccc34)C21 (centres undefined) | 3 | 8.8* | 1 | 0.92 | 10 | 0 | 3
Cc1cccc(NC(=S)Nc2cccc3ccccc23)c1 | 5 | 7.2* | 1.4* | x | x | 0 | 11*
Cn1cc(C(=O)Nc2ccc3c(c2)CCC3)cn1 | 8 | 1 | 0 | 0.99 | 42 | x | x
CCNC(=O)c1sc(=S)n(-c2ccc(C)cc2)c1N | 0 | -2 | -2 | 0.9 | 5 | x | x
O=C(Cn1nc(C(=O)O)c2ccccc2c1=O)c1c[nH]c2ccccc12 | 3 | 7.3* | 1 | x | x | 0 | 4
C[C@@H]1C[C@H](O)c2cc(Cl)ccc2N1 | 2 | 1 | 0 | 1.1 | 11 | x | x
COC(=O)N/N=C(\C)c1ccco1 | -3 | 0 | 1 | 0.92 | 0 | x | x
COc1ccc(/C(N)=N/OC(=O)c2ccc(Br)o2)cc1 | 5 | 8.4* | 0 | x | x | 0 | 4
O=C(Cc1cn2ccsc2n1)OCc1nc2ccccc2s1 | x | x | x | 1.2 | -11 | x | x
COc1ccc(-c2cn3ccc4ccccc4c3n2)cc1 | 18* | 23* | 5.2* | 14* | 217* | 2 | 23*
O=C(NC(=S)Nc1nc2c(ccc3ccccc32)s1)c1cccs1 | 6 | 9.0* | 0 | 0.75 | 7 | 0 | 5.9*
Cc1ccc(NC(=O)C2(S(=O)(=O)c3ccc(C)cc3)CC2)cc1 | x | x | x | 0.89 | 2 | x | x
Nc1nnc2cc(Cl)ccc2n1 | 6 | -1 | -1 | x | x | x | x
Cc1ccc(C2NC(=O)c3ccccc3N2)c(C)c1 (centres undefined) | 3 | 0 | -1 | x | x | x | x
C/C(=N\NC(=O)c1ccc2c(c1)OCCO2)c1ccccc1 | 8 | -1 | 0 | x | x | x | x
Cc1nc2ccc(Oc3ccccc3)cc2s1 | 2 | 2 | -1 | x | x | x | x
CCOc1ccc(OCc2cccc(C(=O)O)c2)cc1 | 11* | 8.8* | 1.0* | 12* | x | 2 | 15*
COc1ccc2nc3sc(C(=O)NCCCN4CCc5ccccc5C4)cc3cc2c1 | 4 | 8.0* | 1 | 1.6 | 15 | 0 | 6.8*
O=C(CCN1C(=O)NC2(CCCC2)C1=O)Nc1ccc(-c2nc3ccccc3s2)cc1 | 13* | 7.7* | 1.0* | x | x | 1 | 7.6*
COc1ccc(-n2nc3cc(C)c(N)c(Br)c3n2)cc1 | 14* | 20* | 3.2* | 6.3* | 185* | 2 | 17*
O=c1[nH]c(-[n+]2ccc3ccccc3c2)c(/C=N/N=C(\[O-])c2ccccc2)s1 | 8 | 9.0* | 1 | x | x | 0 | 1
COc1ccc(C(=O)OCCN2CCN(C3CN(Cc4cn(Cc5ccccc5C(F)(F)F)nn4)S(=O)(=O)C3)CC2)cc1OC (centres undefined) | -3 | -3 | -3 | x | x | x | x
SMILES | hgDAF12 agonist | hcDAF-12 act | ssDAF12 agonist | NF-kB neuron act | APP 5'UTR act | LXR ag | hcDAF12 conf
Cc1ccc(-n2c(SCc3ccc(Cl)c(Cl)c3)nnc2-c2ccc(C(C)(C)C)cc2)cc1 | 1 | -2 | -1 | x | x | x | x
O=C(COC(=O)c1cccc(S(=O)(=O)N2CCc3ccccc32)c1)Nc1ncc(Cl)cc1Cl | 0 | 6.8* | -1 | 1.1 | -9 | 0 | 3
Cc1nc2ccc(Cl)cc2nc(C)/c1=N\O | 11* | 7.7* | 1.0* | 2.3 | 158* | 0 | 6.3*
CS(=O)(=O)Nc1ccc(-c2cn3cccnc3n2)cc1 | 3 | 2 | -1 | x | x | x | x
O=C(Nc1cc2c(cc1Cl)OCCCO2)c1ccc(F)cc1 | 8 | 2 | -1 | 2.9 | 62 | x | x
CC(C)c1ccc2c(c1)C1Cc3ccccc3C1N2 (centres undefined) | 6 | 7.8* | -1 | 0.84 | 60 | 0 | 5
CCCCOc1ccc(C(=O)n2ccc3ccc(-c4ccc5ccn(Cc6cccc(C(=O)OC)c6)c5c4)cc32)cc1 | -2 | 2 | -1 | x | x | x | x
CCCS(=O)(=O)N1CCN(Cc2c[nH]c3ccccc23)CC1 | 2 | 7.2* | 1.4* | 1.1 | 32 | 0 | 5
CC(C)(C)c1cc(NC(=O)c2ccc(OC3CCCC3)cc2)no1 | 2 | 2 | -1 | 1.2 | 15 | x | x
Cn1ccnc1SCC(=O)c1c[nH]c2ccccc12 | 10 | 9.3* | 3.8* | 2.1 | 124 | 1 | 7.4*
CC(=O)c1ccc(OCc2cc(=O)n3ccsc3n2)cc1 | 9 | 9.8* | -1 | 1 | 23 | 0 | 3
CNC(=O)NC(=O)C(OC(=O)CCNS(=O)(=O)c1ccccc1)c1ccccc1 (centres undefined) | 1 | 7.2* | 0 | x | x | 0 | 1
CCN(CC)C(=O)CC[C@H]1CC[C@]2(CCCN(Cc3cccc4ccccc34)C2)O1 | -1 | -1 | -1 | x | x | x | x
C=CCN1C(=O)[C@H](CC(=O)N2CCSCC2)[C@@]2(C(=O)OCC)CCCC=C12 | 1 | -3 | 0 | x | x | x | x
O=C(COC(=O)c1ccc2c(c1)C(=O)N(Cc1ccncc1)C2=O)Nc1ccccc1[N+](=O)[O-] | 1 | 7.0* | 0 | 1.1 | 5 | 0 | 6.2*
O=C(NC(=S)Nc1cccnc1Cl)c1ccc(Cl)cc1 | 15* | 10* | 1.1* | x | x | 1 | 15*
Cn1c(-c2ccccc2)cc(=O)cc1-c1ccccc1 | 1 | 1 | -1 | x | x | x | x
CC(C)(C)c1ccc(C(=O)NC(=S)NNC(=O)c2cccs2)cc1 | 9 | 21* | 1 | 1.2 | 36 | 0 | 1
CCC1CCCCN1CCCNC(=O)Cn1c2ccccc2c2nc(=O)cc(C)n21 (centres undefined) | 2 | 8.2* | 0 | x | x | 0 | 6.7*
CCc1ccc(/C=C/C(=O)c2ccc(N3CCOCC3)cc2)cc1 | 3 | 6.8* | -2 | 1.4 | 2 | 0 | 1
Cn1c(C(=O)Nc2ccccc2)cc2sccc21 | 11* | 7.0* | 1.4* | 1.6 | 32 | 1 | 12*
